The source of these data is PubChem BioAssay (EPA / NIEHS).

Inconclusive results are not listed. Active and inactive are the calls of the source. Rule for the calls: active = hit-call score of the fitted dose curve at least 0.9, where 1 is the maximum; inconclusive = response in the unintended direction; inactive = score below 0.9.

This test in a line: ATG_M_06_TRANS: Attagene TRANS-FACTORIAL HepG2 Assay for M06 Transcription Factor (Internal Marker) (AID 2282983). The following applies: HepG2 Attagene TRANS M06 internal marker reporter. As to the method:
ATG_TRANS is a cell-based, multiplexed-readout assay that uses HepG2, a human liver cell line, with measurements taken at 24 hours after chemical dosing in a 24-well plate.ATG_M_06_TRANS is one of 30 assay component(s) measured or calculated from the ATG_TRANS assay. It is designed to make measurements of mRNA induction, a form of inducible reporter, as detected with fluorescence intensity signals by Reverse transcription polymerase chain reaction (RT-PCR) and Capillary electrophoresis technology.Data from the assay component ATG_M_06_TRANS was analyzed into 1 assay endpoint. This assay endpoint, ATG_M_06_TRANS, was analyzed in the positive analysis fitting direction relative to DMSO as the negative control and baseline of activity. Using a type of inducible reporter, measures of mRNA for gain-of-signal activity can be used to understand the background control at the transcription factor-level as they relate to the gene . Furthermore, this assay endpoint can be referred to as a secondary readout, because this assay has produced multiple assay endpoints where this one serves a background control function. To generalize the intended target to other relatable targets, this assay endpoint is annotated to the background measurement intended target family, where the subfamily is internal marker.
Human liver HepG2 cells are transiently transfected with multiple reporter transcription units (MRTUs) in 6-well plates using FuGene 6 reagent (Roche; 3 ml FuGene/1 mg DNA). The MRTU constructs are regulated by a cis-regulating element (promoter). […] A major difference between the CIS and TRANS system is that in CIS activities of endogenous TFs are measured, whereas the TRANS assay evaluates changes in activities of exogenous, chimeric NR-Gal4 proteins. […] At the end of 24 hour incubation, total RNA was isolated using TriZol reagent (Invitrogen). The isolated RNA is then reverse-transcribed using oligo(dT) primer and Mo-MLV reverse transcriptase (Invitrogen) with DNAse I (Ambion) treatment for 30 min. The one-tenth of the produced cDNA was amplified by PCR using Taq DNA polymerase (Invitrogen) and two reporter sequence-specific primers. The PCR products were fluorescently labeled by primer extension with 6-arboxyfluorescein (6-FAM) 5'-labeled reporter sequence-specific primer (2 min at 95 C, 20 s at 68 C and 10 min at 72 C) and these products were digested with 5U of HpaI (New England Biolabs) for 2h at 37 C. The fragments were purified using Qiaquick PCR columns (Qiagen), analyzed on an ABI 3130xL genetic analyzer (Applied Biosystems) with peak positions identified by using a set of X-rhodamine (ROX)-labeled MapMarker1000 molecular weight standards (BioVentures). The raw capillary electrophoresis data was processed using Attagraph software (Attagene).
Turning to `CNCc1cc(F)ccc1Oc1ccc(Cl)c(Cl)c1`, the call was inactive. The entry for `Cc1cc(=O)[nH]c(=S)[nH]1` is “inactive”. In the case of `C1CCC(SSC2CCCCC2)CC1`, the compound was called inactive. The entry for `Oc1ccc2c(c1)OC[C@@H](N1CCC(O)(c3ccc(F)cc3)CC1)[C@H]2O` is “inactive”; for `FC(F)(F)C(F)(F)C(F)(F)C(F)(F)C(F)(F)C(F)(F)CCI` it is “inactive”; for `CC(CO)OC(C)CO` (stereo not given) (tested in a mixture with another compound) it is “inactive”. Take `CCCCCCCCCCO`: the call was inactive. The entry for `CC1(C)CC(N=C=O)CC(C)(CN=C=O)C1` (stereo not given) is “inactive”. With `CCCCCCC(=O)OCC` the entry was “inactive”; with `CCCCN(CCCC)CCCC`, “inactive”; with `CC(=O)C(C)=CC1C(C)=CCCC1(C)C` (stereo not given), “inactive”.

Regarding `COc1cc(S(=O)(=O)O)c(C)cc1N=Nc1c(O)ccc2cc(S(=O)(=O)O)ccc12`, the result was inactive. Regarding `Cc1ccc(Cl)cc1`, the result was inactive.

Take `CCNc1cccc(C)c1`: the result was inactive. The entry for `Cc1ccc(C)c(O)c1C` is “inactive”.

In the case of `Nc1ccc2c(c1)C(=O)c1ccccc1C2=O`, the result was inactive. With `CC1(C)NC(=O)NC1=O` the entry was “inactive”. Consider `CN[C@H]1CC[C@@H](c2ccc(Cl)c(Cl)c2)c2ccc(S(N)(=O)=O)cc21`, for which the call was inactive. The entry for `CCCc1cc(=O)[nH]c(=S)[nH]1` is “inactive”. With `Cc1cc(NC(=O)C(=O)O)cc(C)c1Oc1ccc(O)c2c1CCC2` the entry was “inactive”; with `CCCCCC(=O)O`, “inactive”; with `CCCCCCCC=O`, “inactive”. The entry for `CCCCC(CC)COC(=O)CC(C(=O)OCC(CC)CCCC)S(=O)(=O)O` (stereo not given) is “inactive”; for `COc1cc(-c2nc(NC(=O)c3cc4cc(C)cc(C)c4n3CC(=O)O)sc2CCC2CCCCC2)c(OC)cc1Cl` it is “inactive”; for `Clc1cc(Cl)c(Cl)cc1Cl` it is “inactive”. In the case of `CCCCCCOCCO`, the result was inactive. The entry for `CCCCCCCCCCCCCO` is “inactive”; for `C[C@]12C=CC(=O)C=C1CC[C@@H]1[C@@H]2C(=O)C[C@@]2(C)[C@H]1CC[C@]2(O)C(=O)CO` it is “inactive”.

On to `O=C(N[C@@H](Cc1ccccc1)[C@@H](O)C(=O)N1C[C@@H](O)[C@@H](O)C1)c1cc2cc(Cl)ccc2[nH]1`, for which the compound was called inactive. The entry for `Nc1ccccc1N` is “inactive”; for `CN1CCCC1=O` it is “inactive”; for `CCCCCCCCCCCC(=O)OC` it is “inactive”.

As for `CC(=O)Oc1ccccc1C(=O)O`, the compound was called inactive. With `CN1CCN(Cc2cc(-c3ccc4[nH]c(=O)oc4c3)co2)[C@@H](c2ccc(F)cc2)C1` the entry was “inactive”; with `CC(=O)OCCOCCOCCOC(C)=O`, “inactive”; with `Nc1ccc(S(=O)(=O)c2ccc(N)cc2)cc1`, “inactive”. The entry for `CC(C)(C)c1cc(O)c(C(C)(C)C)cc1O` is “inactive”; for `Cc1cccc(Nc2cc(Cl)nc(SCC(=O)O)n2)c1C` it is “inactive”. With `Cc1ccc2ncccc2c1` the entry was “inactive”. On to `Cc1cccc([N+](=O)[O-])c1C`, for which the call was inactive.
